Several values for one entry are separate records, joined by “and”; a condition that tells them apart may be missing. Equal entries are not always repeated. Where two headings read alike, the source gives them in different places.
Assays:
CAMKK1 = conditions: concentration: 1 μM, replicates: in singlicate; n = 1
CAMKK2 = conditions: concentration: 1 μM, replicates: in singlicate, n = 1
CASK = conditions: concentration: 1 μM, replicates: in singlicate, n = 1
CDC2L1 = test system: T1, CDC2L1; conditions: concentration: 1 μM, replicates: in singlicate; n = 1
T1 construct: gene CDK11B

CDC2L2 = conditions: concentration: 1 μM, replicates: in singlicate, n = 1
CDC2L5 = test system: T2, CDC2L5; conditions: concentration: 1 μM, replicates: in singlicate, n = 1
T2 construct: gene CDK13

CDK11 = test system: T3, CDK11; conditions: concentration: 1 μM, replicates: in singlicate; n = 1
T3 construct: gene CDK19

CDK2 = conditions: concentration: 1 μM, replicates: in singlicate; n = 1
CDK3 = conditions: concentration: 1 μM, replicates: in singlicate; n = 1
CDK4-cyclinD1 = conditions: concentration: 1 μM, replicates: in singlicate, n = 1
CDK4-cyclinD3 = conditions: concentration: 1 μM, replicates: in singlicate, n = 1
CDK4 = conditions: concentration: 1 μM, replicates: in singlicate, n = 1
CDK5 = conditions: concentration: 1 μM, replicates: in singlicate; n = 1
CDK7 = conditions: concentration: 1 μM, replicates: in singlicate, n = 1
CDK8 = conditions: concentration: 1 μM, replicates: in singlicate, n = 1
CDK9 = conditions: concentration: 1 μM, replicates: in singlicate; n = 1
CDKL1 = conditions: concentration: 1 μM, replicates: in singlicate, n = 1
CDKL2 = conditions: concentration: 1 μM, replicates: in singlicate, n = 1
CDKL3 = conditions: concentration: 1 μM, replicates: in singlicate; n = 1
CDKL5 = conditions: concentration: 1 μM, replicates: in singlicate; n = 1
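Also: KINOMEscan kinase panel screen.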

Compound: CC(C)(C)n1cnc2c(N)ncnc21 [SKF-97359]
- %Inh (CAMKK1): 0%
- %Inh (CAMKK2): 0%
- %Inh (CASK): 0%
- %Inh (CDC2L1): 0%
- %Inh (CDC2L2): 0%
- %Inh (CDC2L5): 0%
- %Inh (CDK11): 0%
- %Inh (CDK2): 0%
- %Inh (CDK3): 0%
- %Inh (CDK4-cyclinD1): 21%
- %Inh (CDK4-cyclinD3): 0%
- %Inh (CDK4): 0%
- %Inh (CDK5): 0%
- %Inh (CDK7): 0%
- %Inh (CDK8): 66%
- %Inh (CDK9): 0%
- %Inh (CDKL1): 0%
- %Inh (CDKL2): 28%
- %Inh (CDKL3): 0%
- %Inh (CDKL5): 0%

Compound: Nc1nc(-c2ccc3c(N)n[nH]c3c2)cc(N2CCCC2)n1 [GSK2227430]
- %Inh (CAMKK1): 0%
- %Inh (CAMKK2): 10%
- %Inh (CASK): 0%
- %Inh (CDC2L1): 0%
- %Inh (CDC2L2): 14%
- %Inh (CDC2L5): 0%
- %Inh (CDK11): 1%
- %Inh (CDK2): 0%
- %Inh (CDK3): 0%
- %Inh (CDK4-cyclinD1): 0%
- %Inh (CDK4-cyclinD3): 0%
- %Inh (CDK4): 0%
- %Inh (CDK5): 0%
- %Inh (CDK7): 0%
- %Inh (CDK8): 0%
- %Inh (CDK9): 0%
- %Inh (CDKL1): 72%
- %Inh (CDKL2): 0%
- %Inh (CDKL3): 0%
- %Inh (CDKL5): 0%

Compound: CC(C)(CN)c1nc(-c2ccc(Cl)c(O)c2)c(-c2ccncc2)[nH]1.O=C(O)C(F)(F)F [SB-477794]
- %Inh (CAMKK1): 0%
- %Inh (CAMKK2; 1 µM): 0% and 4%
- %Inh (CASK; 1 µM): 18% and 0%
- %Inh (CDC2L1): 0%
- %Inh (CDC2L2; 1 µM): 31% and 2%
- %Inh (CDC2L5; 1 µM): 0% and 30%
- %Inh (CDK11): 0%
- %Inh (CDK2): 0%
- %Inh (CDK3): 7%
- %Inh (CDK4-cyclinD1; 1 µM): 25% and 64%
- %Inh (CDK4-cyclinD3; 1 µM): 32% and 0%
- %Inh (CDK4; 1 µM): 39% and 51%
- %Inh (CDK5): 0%
- %Inh (CDK7; 1 µM): 0% and 14%
- %Inh (CDK8; 1 µM): 59% and 64%
- %Inh (CDK9): 0%
- %Inh (CDKL1; 1 µM): 3% and 10%
- %Inh (CDKL2; 1 µM): 14% and 0%
- %Inh (CDKL3): 0%
- %Inh (CDKL5): 0%

Compound: CCCCCc1nc2c(N)ncnc2n1CCCCC [SKF-97255]
- %Inh (CAMKK1): 0%
- %Inh (CAMKK2): 0%
- %Inh (CASK): 25%
- %Inh (CDC2L1): 0%
- %Inh (CDC2L2): 0%
- %Inh (CDC2L5): 0%
- %Inh (CDK11): 10%
- %Inh (CDK2): 0%
- %Inh (CDK3): 9%
- %Inh (CDK4-cyclinD1): 0%
- %Inh (CDK4-cyclinD3): 0%
- %Inh (CDK4): 13%
- %Inh (CDK5): 0%
- %Inh (CDK7): 2%
- %Inh (CDK8): 8%
- %Inh (CDK9): 0%
- %Inh (CDKL1): 26%
- %Inh (CDKL2): 0%
- %Inh (CDKL3): 16%
- %Inh (CDKL5): 7%

Compound: O=C1NC(=O)C(N2CCc3ccccc32)=C1c1cccc(Cl)c1 [SB-408010]
- %Inh (CAMKK1): 7%
- %Inh (CAMKK2): 0%
- %Inh (CASK): 0%
- %Inh (CDC2L1): 0%
- %Inh (CDC2L2): 5%
- %Inh (CDC2L5): 0%
- %Inh (CDK11): 0%
- %Inh (CDK2): 0%
- %Inh (CDK3): 0%
- %Inh (CDK4-cyclinD1): 0%
- %Inh (CDK4-cyclinD3): 0%
- %Inh (CDK4): 0%
- %Inh (CDK5): 7%
- %Inh (CDK7): 9%
- %Inh (CDK8): 0%
- %Inh (CDK9): 0%
- %Inh (CDKL1): 0%
- %Inh (CDKL2): 11%
- %Inh (CDKL3): 0%
- %Inh (CDKL5): 0%
